# Test system: P. falciparum NF54-pfs16-GFP early (I-III) stage gametocytes
# Assay: relative % inhibition of viable gametocyte number; higher = more gametocytocidal
# Details: 0.5 µM; stage: early (I-III) gametocyte; incubation 72 h
# In short: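 Compound was tested in duplicate at 5 or 0.5 µM on magnet-isolated NF54 pfs16-GFP gametocytes, taken either early (I/IIa, day 2) or late (day 8) and plated at 10% parasitaemia, 0.1% haematocrit. Incubation ran 72 h at 37°C, 5% CO2, 5% O2, followed by overnight MitoTracker Red staining and confocal imaging. Relative inhibition, based on counts of elongated GFP objects with above-cut-off MitoTracker signal, was normalised to in-plate vehicle and positive-control wells.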
row,Structure (SMILES),relative % inhibition [%]
1,Oc1ccc(Br)cc1CN1CCN(Cc2cccc(F)c2)CC1,-1.27
2,CCCc1cc(O)c2c3c(c(=O)oc2c1)CN(C)CC3,38.5
3,CCOc1cc(CNC(C)C(O)c2ccccc2)cc(Cl)c1OCC (configuration not stated),-15.8
4,C=CC12CCN(CC1)C(C(O)c1ccnc3ccc(OC)cc13)C2 (configuration not stated),91.6
5,Oc1ccc(Br)cc1CN1CCN(Cc2ccc(Cl)cc2)CC1,12.1
6,COc1cc(CNCCc2ccc(Cl)cc2)cc(OC)c1O,9.61
7,O=C(CCc1ccco1)NC1CCN(CC2(c3ccc(Cl)cc3)CCC2)CC1,-4.87
8,CCOc1c(Cl)cc(CNC(C)C(O)c2ccccc2)cc1OC (configuration not stated),-16.9
9,Oc1ccc(C(=C(Cl)Cl)c2ccc(O)cc2)cc1,-6.22
10,CCCCCCc1cc(O)c2c3c(c(=O)oc2c1)CCC(C)C3 (configuration not stated),-14.4
11,CN(N=O)C1=C(NC2CCCCC2)C(=O)c2ccccc2C1=O,34.8
12,COc1ccc(CN2CCN(Cc3ccccc3)CC2)c(O)c1,-13.8

# Source: the supplement of paper PMC3842684
